# Bioassay records as filed in PubChem.
# Mcl1-Noxa inh – Mcl-1/Noxa interaction inhibition. Q07820. hit rate 1.5% among 220,000. TR-FRET Mcl-1/Noxa peptide binding, 2 h. inhibition, % at 21.7 µM;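 active means compounds that cut the protein-peptide binding signal by more than 50% relative to plate controls in a single-dose test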;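 further: His-tagged Mcl-1 with rhodamine Noxa BH3 peptide and terbium anti-His antibody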
# Target sequence (Q07820 whole entry, looked up): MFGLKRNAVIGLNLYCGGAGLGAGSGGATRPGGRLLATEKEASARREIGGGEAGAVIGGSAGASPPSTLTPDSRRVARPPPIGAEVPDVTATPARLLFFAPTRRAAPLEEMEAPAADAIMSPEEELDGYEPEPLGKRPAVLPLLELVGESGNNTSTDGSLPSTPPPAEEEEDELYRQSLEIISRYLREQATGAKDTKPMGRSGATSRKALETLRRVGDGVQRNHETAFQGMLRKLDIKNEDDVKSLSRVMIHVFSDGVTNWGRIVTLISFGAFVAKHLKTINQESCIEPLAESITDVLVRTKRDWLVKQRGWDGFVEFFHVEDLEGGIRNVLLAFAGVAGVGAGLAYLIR
# Mcl-1 Bim block – human Bim-Mcl-1 interaction inhibition | Q07820 | Bead-based flow cytometry, Bim peptide-Mcl-1 binding | inhibition, % at 10 µM | hit rate 0.1% among 190,000; in the data active means inhibition above about 40%
# eIF4E-4G inh – inhibitors of eIF4E and eIF4G interaction in translation initiation. TR-FRET eIF4E-eIF4GI(517-606) binding, 2 h. inhibition, % at 21.7 µM. hit rate 0.37% among 220,000. AID 782;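 active means inhibition above about 30%, limit read from the data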
# Mcl1-Bid inh – Mcl-1/Bid interaction inhibition. TR-FRET Mcl-1/Bid-Dy647 peptide binding, 1536-well. inhibition, % at 21.7 µM. Q07820. hit rate 0.97% among 220,000;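 active means compounds that cut the binding signal by more than half at the single screening dose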;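 further: His-tagged Mcl-1 with europium anti-His antibody binding Bid BH3 peptide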
# 14-3-3 Bad inh – disrupts binding of bovine 14-3-3 zeta to phospho-Bad peptide | inhibition, % at 21.7 µM | hit rate 0.71% among 220,000 | TR-FRET 14-3-3zeta/Dy647-pBad peptide displacement, 1 h | AID 781;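 active means inhibition above about 70%, limit read from the data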
# Target sequence (P63103 whole entry, looked up): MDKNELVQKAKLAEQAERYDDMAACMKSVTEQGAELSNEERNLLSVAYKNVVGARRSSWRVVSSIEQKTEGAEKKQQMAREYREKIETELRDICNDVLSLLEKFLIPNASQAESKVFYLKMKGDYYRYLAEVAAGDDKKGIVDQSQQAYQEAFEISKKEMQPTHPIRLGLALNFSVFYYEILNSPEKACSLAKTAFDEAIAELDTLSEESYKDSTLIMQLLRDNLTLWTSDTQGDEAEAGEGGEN
# MCL1-BIM inh – MCL1-BIM-BH3 interaction inhibition (human); inhibition, % at 10.9 µM; Q07820; GST-MCL1 / FITC-Bim-BH3 fluorescence polarization; AID 2057; hit rate 0.68% among 320,000;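 active means inhibition above the mean inhibition of all tested compounds plus 3 SD, set per campaign, cut at about 40% in these data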;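 further: higher means more loss of mP so more displacement of Bim peptide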
# A number is an active result; n = inactive; x = no result given; [ ] = another dose, or the depositor's remark. Most compounds without a hit are left out; they make up all but 2.6% or so of the library.
SMILES,Mcl1-Noxa inh,Mcl-1 Bim block,eIF4E-4G inh,Mcl1-Bid inh,14-3-3 Bad inh,MCL1-BIM inh
FC(F)(F)c1cnc(Nc2ccc(N3CCOCC3)cc2)c(Cl)c1,61,n,n,n,n,n
CCCn1c(C2CCCN2c2nc(-c3cccc(Br)c3)cs2)nc2ccccc21 (configuration not stated),x,x,x,x,x,n
CCCn1c2ccccc2c2cnn(CC(=O)NCCCN3C(C)CCCC3C)c(=O)c21 (configuration not stated),x,x,x,x,x,n
CC1=Nc2cc(C(=O)NCC3CCCO3)ccc2Sc2ccc(Br)cc21 (configuration not stated),n,x,n,n,n,n
CN(Cc1ccccc1)C(=O)COc1cccnc1[N+](=O)[O-],x,x,x,x,x,n
O=C1/C(=C\c2ccccn2)SC(=S)N1c1ccc(S(=O)(=O)Nc2nccs2)cc1,82,x,n,n,n,n
COCCCNCCCCOc1c(Cl)cc(C)cc1Br,n,n,n,n,79.2,n
COc1cc(NC(=O)COc2cc3oc(=O)cc(C)c3cc2Cl)cc(OC)c1OC,x,x,x,x,x,n
CC(C)(C)C(=O)NC1CCN(S(C)(=O)=O)CC1,n,n,n,58.2,n,n
Clc1ccc(SCCn2cncn2)cc1,x,n,n,n,73,n
COCCn1c(SCC(=O)NC(=O)NCc2ccccc2)nc2ccccc21,n,n,n,55.6,n,n
COc1ccc(N2CCC(CNC(=O)Nc3ccc(C)c(C)c3)C2)cc1 (configuration not stated),101,n,n,n,n,n
Clc1ccc2nc3c4ccccc4cnn3c2c1,n,n,n,n,n,n
CC(=O)C1C(c2ccc(F)cc2)c2c(noc2C)CC1(C)O (configuration not stated),n,x,95.6,n,n,n
COc1ccc(OC)c([N+](=O)[O-])c1C(N)=O,56,n,n,n,n,n
C=CCN1C(=O)/C(=C2/Sc3ccccc3N2CCCS(=O)(=O)O)SC1=S,71.0,n,n,n,72.1,n
CCOC(=O)c1ccc(NC(=O)NCc2ccc(OC)cc2)cc1,n,n,n,n,79,n
Cc1c(C(=O)OCC2CCCO2)[nH]c2c1C(=O)CC(c1ccco1)C2 (configuration not stated),70.3,n,n,n,n,n
O=C(Nc1ccc(Oc2ccccc2)cc1)C1CCN(c2ncccn2)CC1,n,n,n,n,79,n
CSc1nc(SCC(=O)NCc2ccco2)c2c3c(sc2n1)CN(C)CC3,84,n,n,n,n,n
COc1ccc(NS(=O)(=O)c2ccc(NC(=S)NC(=O)c3cccnc3)cc2)nn1,n,n,n,n,n,n
CC(NC(=O)Nc1nnc(C(F)(F)F)s1)N1C(=O)C2C3C=CC(C3)C2C1=O (configuration not stated),n,n,n,n,79,n
Cc1nnc(Sc2cc(NCCCO)c([N+](=O)[O-])c3nonc23)s1,79,n,n,n,n,x
CCCSc1nc(NCc2ccco2)c2c3c(sc2n1)COC(C)(C)C3,n,n,n,n,n,n
COc1ccc2[nH]c3c(c2c1)CCn1c-3nc2sc(C(=O)Nc3ccccc3)c(C)c2c1=O,54,n,n,75,n,x
SMILES,Mcl1-Noxa inh,Mcl-1 Bim block,eIF4E-4G inh,Mcl1-Bid inh,14-3-3 Bad inh,MCL1-BIM inh
CCC1=[N+](C)CCn2c(C)ccc21,n,n,n,n,77[fluorescence artefact?],n
CCCCCCCCn1ccc(=N)cc1,n,x,n,n,n,n
CCCCn1c(N)c(N(CCC(C)C)C(=O)c2ccc(N3CCCC3=O)cc2)c(=O)[nH]c1=O,x,x,x,x,x,n
Nc1nc(Sc2c([N+](=O)[O-])cc(C(F)(F)F)cc2[N+](=O)[O-])n[nH]1,n,x,n,n,n,n
O=C1CC(N2CCN(Cc3ccc4c(c3)OCO4)CC2)C(=O)N1c1cccc(Cl)c1 (configuration not stated),n,n,65.6,n,n,n
Cc1cc(C(=O)C(C)OC(=O)c2ccc(NC(=O)CC#N)cc2)c(C)n1-c1ccccc1 (configuration not stated),x,x,x,x,x,n
CCOC(=O)c1c2c3c(cccc3[nH]c1=O)C(=O)c1ccccc1-2,n,n,n,n,n,47
COc1cccc(CNC(=O)[C@@H](C)N2C(=O)N3CCc4c([nH]c5ccc(OC)cc45)C3(C)C2=O)c1 (some centres not stated),x,x,x,x,x,n
Cc1nnc(N2C(=O)C(O)=C(C(=O)c3ccco3)C2c2ccc(F)cc2)s1 (configuration not stated),n,n,n,n,n,n
COc1ccccc1CN1CC(C(=O)N2CCC(C(=O)c3ccccc3)CC2)CCC1=O (configuration not stated),x,x,x,x,x,n
COc1cc(/C=C(/C#N)c2nc(-c3cc4ccccc4oc3=O)cs2)cc([N+](=O)[O-])c1O,98,x,62,97,97,x
Nc1ccc(N2CCN(C(=O)c3cccs3)CC2)cc1,61.3,n,n,n,n,n
O=C(COC(=O)/C=C/c1ccc([N+](=O)[O-])cc1)Nc1ccc(F)cc1,x,x,x,x,x,n
O=S(=O)(NCC1CC1)c1cccc(S(=O)(=O)N2CCCC2)c1,n,n,n,n,n,n
COc1ccc(CCC(=O)NNC(=S)Nc2cccc(C(C)=O)c2)cc1,n,n,n,n,n,n
CC1=C(C(=O)Nc2ccccc2C(F)(F)F)C(c2sccc2C)NC(=S)N1 (configuration not stated),n,n,n,n,n,n
C=CCn1c(=NC(=O)c2ccccc2[N+](=O)[O-])sc2cc(S(C)(=O)=O)ccc21,n,n,n,n,n,n
O=C(N/N=C/c1cc2cc3c(cc2nc1Cl)OCCO3)c1ccccc1O,71,n,n,60,n,n
O=C(Cc1ccccc1)Nn1cnc2ccccc21,n,n,n,n,78,n
O=C(NC1CCCC1)c1csc2c1CCCC2,n,n,n,100.0,n,n
O=S(=O)(NCCCNS(=O)(=O)c1c(F)cccc1F)c1ccc2c(c1)OCCO2,x,x,x,x,x,n
COCC(C)NC(=O)c1cc2cccc([N+](=O)[O-])c2[nH]1 (configuration not stated),n,x,n,n,n,n
O=C(NC(Cc1ccccc1)C(=O)O)/C(=C/c1ccc(Cl)cc1)NC(=O)c1ccco1 (configuration not stated),x,x,x,x,x,n
Cc1ccc(OCCSc2cc(C)nc(N)n2)cc1,n,n,n,n,n,n
Cc1ccc(N=Nc2ccc(O)c3ncccc23)cc1C,n,n,n,n,n,n
COc1cc(C(c2nnnn2C2CCCC2)N2CCN(C)CC2)cc(OC)c1OC (configuration not stated),n,n,n,n,79.7,n
CCN(CC)C(=O)c1sc(NC(=O)c2ccc(C)c([N+](=O)[O-])c2)c(C#N)c1C,n,n,n,n,n,n
COc1cccc(/C=N/NC(=O)CNC(=O)C(c2ccccc2)c2ccccc2)c1O,x,x,x,x,x,n
O=C1CN(C(=O)CCN2CCOCC2)C(c2ccccc2)c2cc(Br)ccc2N1 (configuration not stated),n,44,n,n,n,n
COC(=O)C1=C(C)NC(=O)C1(Nc1ccc(Cl)cn1)C(F)(F)F (configuration not stated),n,n,35.2[fluorescence artefact?],n,n,n
